According to the supplement of paper PMC10981050:
Values joined by “and” are separate entries in the source; they are usually repeats but may differ in a detail not shown here. Equal entries are not always repeated. Structures can show the parent of a compound that is named as a salt.

Assays:
Experiment in all cases: cell viability relative to vehicle control; higher = less cytotoxic
Conditions in all cases: 10 µM
K562 = test system: K562
Outline: (§1)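 CRISPR-edited mutant clones and isogenic wild-type clones from four leukaemia lines were screened against Selleck bioactive, kinase and epigenetic probe libraries, with identity-inconsistent compounds excluded. Each compound was acoustically dispensed at a single 10 µM dose into 384-well plates holding 2000 cells in 50 µL medium per well. After 48 h the supernatant was removed and CellTiter-Glo luminescence was read. Viability was expressed as percent of the on-plate vehicle control and analysed in Genedata Screener.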

MARIMO = test system: MARIMO
Outline: as §1

MOLM14 = test system: MOLM14
Outline: as §1

OCI-AML2 = test system: OCI-AML2
Outline: as §1

SMILES | cell viability (K562; SRSF2 genotype: SRSF2 P95H/wt) | cell viability (K562; SRSF2 genotype: SRSF2 wt/wt) | cell viability (MARIMO; SRSF2 genotype: SRSF2 P95H/wt) | cell viability (MARIMO; SRSF2 genotype: SRSF2 wt/wt) | cell viability (MOLM14; SRSF2 genotype: SRSF2 P95H/wt) | cell viability (MOLM14; SRSF2 genotype: SRSF2 wt/wt) | cell viability (OCI-AML2; SRSF2 genotype: P95H/wt) | cell viability (OCI-AML2; SRSF2 genotype: wt/wt)
CCOc1ccc(Cc2cc([C@@H]3O[C@H](SC)[C@@H](O)[C@H](O)[C@H]3O)ccc2Cl)cc1 [Sotagliflozin (LX4211)] | 84.2% and 86% | 81.4% | 86.3% | 97.3% | 89.7% | 89.5% | 88.6% | 96.9%
CCC1=C[C@@H]2CN(C1)Cc1c([nH]c3ccccc13)[C@@](C(=O)OC)(c1cc3c(cc1OC)N(C)[C@H]1[C@@](O)(C(=O)OC)[C@H](OC(C)=O)[C@]4(CC)C=CCN5CC[C@]31[C@@H]54)C2 [Vinorelbine Tartrate] | 15% and 35% | 31.6% | 7.46% | 7.57% | 0.68% | 0.99% | 1.63% | 3.83%
Cc1ccc(OCC(O)C(C)NC(C)C)c2c1CCC2 (centres undefined) | 93.5% and 95.7% | 92.1% | 104% | 100% | 93.1% | 100% | 92.2% | 99%
O=C1c2ccccc2C(=O)C1c1ccccc1 [Phenindione (Rectadione)] | 103% and 98.4% | 105% | 105% | 104% | 107% | 106% | 101% | 113%
CC(=O)OC1CC2(C)C(CC(O)C3C4(C)CCC(O)C(C)C4CCC32C)C1=C(CCC=C(C)C)C(=O)O (centres undefined) [Fusidine] | 96.3% and 99.9% | 89.4% | 97.5% | 98% | 98.9% | 96.8% | 94.2% | 99.2%
CC(C)c1ccc(C=O)cc1 [4-Isopropylbenzaldehyde] | 94.1% and 90.8% | 92.4% | 94.5% | 99.9% | 86.2% | 94.9% | 89.9% | 93.4%
C/C(=N\NC(=O)c1cccc(S(=O)(=O)N2CCOCC2)c1)c1cc(Cl)ccc1O | 57.4% and 51.4% | 37% | 20.1% | 24.4% | 6.59% | 1.96% | 10.8% | 11.4%
COc1cc(OC2CCN(C)CC2)ccc1Nc1ncc2c(n1)n(C1CCCC1)c(=O)n2C | 81.2% and 76.4% | 78.1% | 44.7% | 38.6% | 10.8% | 14% | 4.89% | 13.5%
Cc1c(Nc2ncccc2C(=O)O)cccc1C(F)(F)F [Flunixin meglumin] | 95.8% and 87.2% | 93.9% | 89.8% | 96.2% | 87.4% | 89.4% | 90.4% | 101%
CCCOC(=O)c1cc(O)c(O)c(O)c1 [Propyl gallate] | 96.2% and 91% | 94.7% | 81.8% | 99.1% | 97.6% | 106% | 98.2% | 97.5%
Cc1cccc(Oc2cnc(=O)[nH]c2)c1 | 97.7% and 96% | 99.4% | 94.2% | 97% | 100% | 97.4% | 103% | 101%
O=C(NC1CCOCC1)c1ccc(-c2cc(-c3c[nH]nc3-c3ccccn3)ccn2)cc1 | 88.3% and 99.8% | 93% | 102% | 110% | 103% | 103% | 101% | 101%
Cc1cc(Nc2ccc(NC(=O)c3ccc(Nc4ccnc5ccccc45)cc3)cc2)nc(N)n1 | 1.14% and 0.97% | 2.69% | 0.48% | 0.36% | 0.33% | 0.25% | 0.22% | 0.27%
O=C(O)CCCC[C@@H]1SC[C@@H]2NC(=O)N[C@@H]21 [Biotin (Vitamin B7)] | 101% and 100% | 96.3% | 104% | 103% | 102% | 108% | 102% | 99.2%
N#C/C(=C1/SC[C@@H](c2ccc(Cl)cc2Cl)S1)n1ccnc1 [Luliconazole] | 85.6% and 83.3% | 82.6% | 78.9% | 100% | 88.7% | 89.5% | 62.5% | 83.5%
CC[C@H]1OC(=O)[C@H](C)[C@@H](O[C@H]2C[C@@](C)(OC)[C@@H](O)[C@H](C)O2)[C@H](C)[C@@H](O[C@@H]2O[C@H](C)C[C@H](N(C)C)[C@H]2O)[C@](C)(O)C[C@@H](C)[C@@H]2N[C@@H](COCCOC)O[C@H]([C@H]2C)[C@]1(C)O [Dirithromycin] | 98.3% and 98% | 98.5% | 97.1% | 109% | 98.7% | 102% | 94.6% | 107%
O=C(c1ccccc1)c1ccc2n1CCC2C(=O)O (centres undefined) [Ketorolac] | 102% and 98.1% | 99.6% | 100% | 102% | 98.2% | 102% | 103% | 108%
Cc1ccc(O)c([C@H](CCN(C(C)C)C(C)C)c2ccccc2)c1 [Tolterodine tartrate (Detrol LA)] | 80.3% and 94% | 87.2% | 75.7% | 81.6% | 70% | 83.4% | 88.6% | 84%
N=C(N)NC(=N)NCCc1ccccc1 [Phenformin hydrochloride] | 84.6% and 93.3% | 91.7% | 93.2% | 98.2% | 101% | 94.9% | 86% | 89.3%

SMILES | cell viability (K562; SRSF2 genotype: SRSF2 P95H/wt) | cell viability (K562; SRSF2 genotype: SRSF2 wt/wt) | cell viability (MARIMO; SRSF2 genotype: SRSF2 P95H/wt) | cell viability (MARIMO; SRSF2 genotype: SRSF2 wt/wt) | cell viability (MOLM14; SRSF2 genotype: SRSF2 P95H/wt) | cell viability (MOLM14; SRSF2 genotype: SRSF2 wt/wt) | cell viability (OCI-AML2; SRSF2 genotype: P95H/wt) | cell viability (OCI-AML2; SRSF2 genotype: wt/wt)
O=c1oc2cc(O)ccc2s1 [Tioxolone] | 95.7% and 106% | 105% | 103% | 101% | 101% | 103% | 102% | 97.4%
NNC(=O)c1ccncc1 [Isoniazid (Tubizid)] | 106% and 109% | 112% | 101% | 107% | 107% | 106% | 102% | 115%
CC(C)(C)C(O)/C=C/c1ccc2c(c1)OCO2 (centres undefined) [Stiripentol] | 105% and 95.5% | 101% | 94.5% | 108% | 100% | 107% | 95.3% | 100%
CCC(=O)NC[C@@H]1C[C@H]1c1cccc2c1CCO2 [Tasimelteon] | 92.1% and 87.6% | 84.4% | 92.1% | 101% | 89% | 93.1% | 88% | 99.3%
CN(C)Cc1cccc(N=C(c2ccccc2)c2c(O)[nH]c3cc(C(=O)N(C)C)ccc23)c1 | 88.8% and 90.6% | 79.6% | 60.9% | 63.4% | 38.4% | 31.6% | 38.5% | 36.2%
CC[C@H]1OC(=O)[C@H](C)[C@@H](O[C@H]2C[C@@](C)(OC)[C@@H](O)[C@H](C)O2)[C@H](C)[C@@H](O[C@@H]2O[C@H](C)C[C@H](N(C)C)[C@H]2O)[C@](C)(O)C[C@@H](C)C(=O)[C@H](C)[C@H]2OC(=O)O[C@@]21C [Erythromycin Cyclocarbonate] | 101% and 103% | 92.5% | 98.3% | 101% | 104% | 99.5% | 99% | 101%
CCCCC[C@H](O)/C=C/[C@H]1[C@H](O)CC(=O)[C@@H]1C/C=C\CCCC(=O)O [Dinoprostone] | 99% | 99.1% | 91.4% | 79.3% | 59.1% | 62% | 74.5% | 67.5%
O=C(/C=C/c1ccc(O[C@@H]2O[C@H](CO)[C@@H](O)[C@H](O)[C@H]2O)cc1)c1ccc(O)cc1O [Isoliquiritin] | 96.8% and 98% | 105% | 103% | 97.6% | 69.7% | 87.6% | 111% | 107%
CCOc1nc2cccc(C(=O)O)c2n1Cc1ccc(-c2ccccc2-c2nnn[nH]2)cc1 [Candesartan (Atacand)] | 91% and 88.3% | 89.3% | 91.7% | 100% | 94.7% | 93.5% | 83.1% | 87.3%
CC1(C)CCC2(C(=O)O)CCC3=C(CCC4C3(C)CCC3C4(C)CC(O)C(O)C3(C)C(=O)O)C2C1 (centres undefined) [Polygalic acid] | 86.1% and 86.3% | 82% | 89.8% | 92% | 87.7% | 87.9% | 83.1% | 95.3%
O=C1NC(=O)C(=Cc2ccc(-c3ccc(F)cc3)o2)S1 (stereo in doubt) | 102% and 101% | 97.1% | 93.1% | 92.5% | 113% | 108% | 94.6% | 95.8%
CC(=O)OCc1ccccc1 [Benzyl acetate] | 103% and 94.2% | 100% | 96.5% | 105% | 97% | 107% | 98.3% | 98.4%
COC(=O)CCC(C)C1CCC2C3C(O)CC4CC(O)CCC4(C)C3CC(O)C12C (centres undefined) [Methyl Cholate] | 97.3% and 98.1% | 101% | 104% | 112% | 55.6% | 89% | 102% | 81.8%
CNCc1ccc(-c2cc(-c3nc(-c4ccc(S(=O)(=O)C(C)C)cc4)cnc3N)on2)cc1 | 3.16% and 2.89% | 1.89% | 0.36% | 0.32% | 0.28% | 0.34% | 0.39% | 0.9%
O=C(/C=C/c1ccc(O)cc1)OC[C@H]1O[C@@H](Oc2c(-c3ccc(O)cc3)oc3cc(O)cc(O)c3c2=O)[C@H](O)[C@@H](O)[C@@H]1O [Tiliroside] | 99.3% and 99.1% | 95.3% | 98.9% | 109% | 100% | 105% | 104% | 111%
Cn1c(=O)cc(C(=O)Nc2ccc3c(c2)OCCO3)c2ccccc21 | 97.4% and 96% | 94% | 99% | 104% | 102% | 100% | 93.4% | 101%
C[C@H](NCc1ccc(OCc2cccc(F)c2)cc1)C(N)=O | 102% | 99.9% | 105% | 102% | 98.2% | 98.2% | 115% | 106%
CC(=O)OCC(=O)[C@@]1(O)[C@H](C)C[C@H]2[C@@H]3CCC4=CC(=O)C=C[C@]4(C)[C@@]3(F)[C@@H](O)C[C@@]21C [Dexamethasone acetate] | 105% and 106% | 106% | 105% | 104% | 103% | 95.5% | 106% | 109%
CC(=O)NS(=O)(=O)c1ccc(N)cc1 [Sulfacetamide Sodium] | 96.5% and 94.7% | 101% | 96.3% | 101% | 101% | 101% | 108% | 96.6%
